Measured values reported in PubChem BioAssay (Tox21).
Values joined by “and” are separate entries in the source; they are usually repeats but may differ in a detail not shown here. Equal values may be shown once. Unmarked numbers belong to inactive results. Records with an inconclusive call do not appear. A call without a number means that no potency is given here. Active and inactive are the calls of the source. Unless noted, calls follow the shape of the dose curve; as a rule, active = well fitted curve in the direction sought with a large enough effect in the repeat runs; inconclusive = weak or mixed curves; inactive = no such curve, though single readings can be large; an effect the other way counts as inactive or inconclusive.

What was measured:
[1] = qHTS assay for small molecule agonists of the p53 signaling pathway (AID 651631; calls by dose curve; also: nearly all actives have a fitted effect of over 15% in size; also: potency is read from the fitted curve at half-maximal effect)
Outline: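 Readout was fluorescence from the LiveBLAzer FRET substrate, applied for 2 h at room temperature after 16 h compound exposure at 37 °C. Cells were the p53RE-bla HCT-116 line, with beta-lactamase driven by p53 response elements.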

[2] = qHTS assay for small molecules that induce genotoxicity in human embryonic kidney cells expressing luciferase-tagged ATAD5 (AID 651632); also: nearly all actives have a fitted effect of over 15% in size; also: potency is read from the fitted curve at half-maximal effect
Outline: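 ATAD5-luc HEK293T, 2,000 cells/well; cpd or DMSO pin-transferred; 16 hr, 37C/5% CO2; Amplite 30 min RT; luminescence.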

[3] = qHTS assay for small molecule agonists of the p53 signaling pathway - cell viability (AID 651633; calls by dose curve; also: series mostly up to about 83 µM; nearly all actives have a fitted effect of over 30% in size)
Outline: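 p53RE-bla cells were treated with compound for 16 hours at 37 C. Cytotoxicity was then measured as CellTiter-Glo luminescence after 30 min at room temperature.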

[4] = qHTS assay for small molecules that induce genotoxicity in human embryonic kidney cells expressing luciferase-tagged ATAD5 - cell viability (AID 651634; calls by dose curve; also: nearly all actives have a fitted effect of over 25% in size; also: potency is read from the fitted curve at half-maximal effect)
Outline: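 Fluorescence from CellTiter-Fluor, reporting protease activity within live cells, served as the viability read-out. HEK293T cells carrying luciferase-tagged ATAD5 had been treated with compound for 15.5 hr at 37C.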

[5] = qHTS assay for small molecule disruptors of the mitochondrial membrane potential - cell viability (AID 720634; calls by dose curve; also: nearly all actives have a fitted effect of over 20% in size; also: potency is read from the fitted curve at half-maximal effect)
Outline: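 Cells: HepG2, 2,000/well, attached overnight. Compound 1 hr, 37 C/5% CO2. +m-MPI dye, +CellTiter-Glo 30 min RT. Readout: luminescence (ATP).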

[6] = qHTS assay to test for compound auto fluorescence at 590 nm (red) in HepG2 cells (AID 720674)
Outline: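 Fluorescence at 590 nm emission following 540 nm excitation was recorded from HepG2 wells one hour after compound transfer, with DMSO-only wells as vehicle and Rose Bengal sodium equivalency as the scale.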

[7] = qHTS assay to test for compound auto fluorescence at 535 nm (green) in HepG2 cells (AID 720675)
[8] = qHTS assay to test for compound auto fluorescence at 460 nm (blue) in HEK293 cells (AID 720678)
Outline: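 After cell attachment (4-5 hr, 37C), compounds were pinned onto HEK293 monolayers in 10% dialyzed FBS medium. The blue channel (405/460 nm) was read following overnight culture. Equivalency was calculated against triamterene.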

[9] = qHTS assay to test for compound auto fluorescence at 590 nm (red) in HEK293 cells (AID 720679)
Outline: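 Plates of HEK293 cells (10% dialyzed FBS) are treated with 23 nL compound or DMSO vehicle after a 4-5 hr attachment period, incubated overnight at 37C, and read for red fluorescence at 540/590nm.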

[10] = qHTS assay to test for compound auto fluorescence at 535 nm (green) in HEK293 cells (AID 720680)
[11] = qHTS assay to test for compound auto fluorescence at 460 nm (blue) in HEK293 cell free culture (AID 720681)
Outline: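 Compounds were added to cell-free DMEM with 10% FBS and fluorescence read directly. The blue channel used 405 nm excitation and 460 nm emission, with triamterene as the reference fluorophore.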

[12] = qHTS assay to test for compound auto fluorescence at 535 nm (green) in HEK293 cell free culture (AID 720682)
Outline: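 Compounds were pin-transferred into cell-free DMEM with 10% FBS, and green fluorescence was read at excitation 485 nm and emission 535 nm. Intensities were expressed as fluorescein-equivalent values.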

[13] = qHTS assay to test for compound auto fluorescence at 590 nm (red) in HEK293 cell free culture (AID 720683)
Outline: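 Cell-free wells of DMEM with 10% FBS received compound, and intrinsic fluorescence was read at excitation/emission 540/590 nm. Values expressed as equivalence to Rose Bengal sodium.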

[14] = qHTS assay to test for compound auto fluorescence at 590 nm (red) in HepG2 cell free culture (AID 720684)
Outline: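 Compounds are added to culture medium (MEM, 10% FBS) lacking cells, then fluorescence is read at excitation 540 nm, emission 590 nm, with Rose Bengal sodium as the equivalency standard.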

[15] = qHTS assay to test for compound auto fluorescence at 460 nm (blue) in HepG2 cell free culture (AID 720685)
Outline: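 Compound (23 nL) or DMSO pinned into cell-free MEM with 10% FBS; blue fluorescence read at 405/460 nm excitation/emission, expressed as auto-fluorescence equivalency to triamterene.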

[16] = qHTS assay to test for compound auto fluorescence at 535 nm (green) in HepG2 cell free culture (AID 720686)
[17] = qHTS assay to test for compound auto fluorescence at 460 nm (blue) in HepG2 cells (AID 720687)
Outline: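 HepG2 cells in MEM with 10% FBS, attached overnight at 37 C, were exposed to compound or DMSO for 1 hr at 37 C, 5% CO2. Blue fluorescence was read at 405/460 nm, with triamterene as reference fluorophore.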

[18] = biological target: Glucocorticoid receptor (Homo sapiens) (UniProt P04150); test: qHTS assay to identify small molecule agonists of the glucocorticoid receptor (GR) signaling pathway (AID 720691; active = well fitted activation curve with a large enough effect in the signal ratio in the repeat runs, not every such curve was filed as active; the % refers to the signal ratio)
Sequence of Glucocorticoid receptor (Homo sapiens) (P04150 whole entry, looked up): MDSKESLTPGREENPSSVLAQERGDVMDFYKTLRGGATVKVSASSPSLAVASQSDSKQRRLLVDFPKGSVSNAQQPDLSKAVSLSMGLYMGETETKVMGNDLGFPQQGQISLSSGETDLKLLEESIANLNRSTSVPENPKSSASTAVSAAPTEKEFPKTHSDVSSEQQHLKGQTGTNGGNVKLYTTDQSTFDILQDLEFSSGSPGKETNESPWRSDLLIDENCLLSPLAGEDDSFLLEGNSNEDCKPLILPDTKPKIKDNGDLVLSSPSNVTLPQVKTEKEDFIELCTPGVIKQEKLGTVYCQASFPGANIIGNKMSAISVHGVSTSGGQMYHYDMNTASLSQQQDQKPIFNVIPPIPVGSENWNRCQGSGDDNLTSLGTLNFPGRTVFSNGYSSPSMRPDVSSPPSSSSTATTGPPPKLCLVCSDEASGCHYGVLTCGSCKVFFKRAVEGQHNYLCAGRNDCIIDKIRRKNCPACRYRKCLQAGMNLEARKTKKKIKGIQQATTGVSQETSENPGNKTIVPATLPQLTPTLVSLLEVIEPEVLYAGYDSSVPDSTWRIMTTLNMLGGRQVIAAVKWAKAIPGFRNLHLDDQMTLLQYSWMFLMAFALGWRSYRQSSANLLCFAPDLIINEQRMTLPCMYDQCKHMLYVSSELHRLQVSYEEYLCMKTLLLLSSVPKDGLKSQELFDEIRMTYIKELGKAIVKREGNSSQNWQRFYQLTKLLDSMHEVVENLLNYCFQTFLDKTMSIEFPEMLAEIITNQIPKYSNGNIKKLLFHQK
Outline: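 Fluorescence intensity from LiveBLAzer B/G FRET substrate (2 h, room temperature) reports beta-lactamase expression driven by the glucocorticoid response element in GR-bla HeLa cells after 18 h compound exposure at 37 C.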

[19] = biological target: Glucocorticoid receptor (Homo sapiens) (UniProt P04150); test: qHTS assay to identify small molecule antagonists of the glucocorticoid receptor (GR) signaling pathway (AID 720692; active = well fitted inhibition curve with a large enough effect in the signal ratio in the repeat runs, not every such curve was filed as active; the % refers to the signal ratio)
Outline: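 HeLa GR-bla cells; cmpd + dex 5 nM final, 18 h 37 C; LiveBLAzer B/G FRET substrate 2 h RT; fluorescence intensity read. Antagonist mode, qHTS.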

[20] = qHTS assay for small molecule disruptors of the mitochondrial membrane potential (AID 720635); also: potency is read from the fitted curve at half-maximal effect
Outline: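 HepG2 cells exposed to compound 1 hr at 37C, then Mito-MPS dye 30 min. Ratio read of aggregate (540/590 nm) versus monomer (490/535 nm) fluorescence.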

| SMILES | Potency [1] | Potency [2] | Potency [3] | Potency [4] | Potency [5] | outcome [6] | outcome [7] | Potency [8] | outcome [9] | outcome [10] | Potency [11] | outcome [12] | outcome [13] | outcome [14] | Potency [15] | outcome [16] | Potency [17] | Potency [18] | Potency [19] | Potency [20] |
| --- | --- | --- | --- | --- | --- | --- | --- | --- | --- | --- | --- | --- | --- | --- | --- | --- | --- | --- | --- | --- |
| Nc1nccs1 | inactive | inactive | inactive | inactive | inactive | inactive | inactive | inactive | inactive | inactive | inactive | inactive | inactive | inactive | inactive | inactive | inactive | inactive | inactive | – |
| CCn1nc(C)c2c1C(=O)NCC(c1ccc(O)cc1)=N2 | inactive | inactive | inactive | inactive | inactive | inactive | inactive | inactive | inactive | inactive | inactive | inactive | inactive | inactive | inactive | inactive | inactive | inactive | – | – |
| C[Si]1(C)O[Si](C)(C)O[Si](C)(C)O1 | inactive | inactive | inactive | inactive | inactive | inactive | inactive | inactive | inactive | inactive | inactive | inactive | inactive | inactive | inactive | inactive | inactive | – | – | – |
| Cc1oncc1C(=O)Nc1ccc(C(F)(F)F)cc1 | inactive | 5.07 µM (active) and 2.73 µM (active) | inactive | inactive | 61100 nM (active) | inactive | inactive | inactive | inactive | inactive | inactive | inactive | inactive | inactive | inactive | inactive | inactive | inactive | inactive | 10.1 µM (active) and 7.7 µM (active) |
| CCCCCCCCSCCO | inactive | inactive | inactive | inactive | inactive | inactive | inactive | inactive | inactive | inactive | inactive | inactive | inactive | inactive | inactive | inactive | inactive | inactive | inactive | 24.3 µM (active) |
| Cc1ccc(S)cc1 | inactive | inactive | inactive | inactive | inactive | inactive | inactive | inactive | – | inactive | inactive | inactive | inactive | inactive | inactive | – | – | – | – | inactive |
| COCC(O)CO (stereo not drawn) | inactive | inactive | inactive | inactive | inactive | inactive | inactive | inactive | inactive | inactive | inactive | inactive | inactive | inactive | inactive | inactive | inactive | inactive | inactive | – |
| CC(=N\O)/C(C)=N/O | inactive | inactive | inactive | inactive | inactive | inactive | inactive | inactive | inactive | inactive | inactive | inactive | inactive | inactive | inactive | inactive | inactive | – | – | – |
| COC(=O)Nc1nc2ccc(C(=O)c3cccs3)cc2[nH]1 | 133 nM (active) | 2.37 µM (active) | inactive | 133 nM (active) | inactive | inactive | inactive | inactive | inactive | inactive | inactive | inactive | inactive | inactive | inactive | inactive | – | – | – | 2.37 µM (active) |
| O=C1OCCN1/N=C/c1ccc([N+](=O)[O-])o1 | inactive | inactive | inactive | inactive | inactive | inactive | inactive | inactive | inactive | inactive | inactive | inactive | inactive | inactive | inactive | – | inactive | inactive | inactive | inactive |
| CCCCCCCCCOC(C)=O | inactive | inactive | inactive | inactive | inactive | inactive | inactive | inactive | inactive | inactive | inactive | inactive | inactive | inactive | inactive | inactive | inactive | inactive | inactive | inactive |
| CC(COc1ccc(C(C)(C)C)cc1)OS(=O)OCCCl (stereo not drawn) | inactive | inactive | inactive | inactive | inactive | inactive | inactive | inactive | inactive | inactive | inactive | inactive | inactive | inactive | inactive | inactive | inactive | – | – | – |
